Shown is part of a subset that was picked to be rich in hits.
PL synth Enamine – blocks phospholipid synthesis in CHO cells, Enamine compounds. AID 1347385. calls only at 10 µM. ZR-82 CHO cells, pyrene fatty acid UV survival, CellTiter Blue; peroxisome-deficient CHO-K1 mutant line; plus DGAT-1, DGAT-2 and ACAT inhibitors. 20,000 compounds, 0.4% hits;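 active means cell survival signal 2 SD away from solvent-only control wells, confirmed on one or two retests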;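 further: 3 h compound exposure then viability read about one day after UV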
* marks the source's active call; other numbers are inactive results; i = inactive; + = active, no number.

SMILES	PL synth Enamine
Nc1ccc(OCC(F)(F)F)cc1	i
CN(CC(F)(F)C(F)F)S(=O)c1ccc2ccccc2c1 (centres undefined)	i
S=C(N/N=C/c1cccs1)NC1CCCCC1	+
Clc1ccc2nc(COc3cccc(-n4cnnn4)c3)cn2c1	i
Cc1nc(N)sc1N=Nc1ccc(F)cc1	+
Fc1ccc(/C=N/Nc2nncc3ccccc23)cc1F	i
Cn1c(-c2ccccc2)c(/C=N/Nc2nncc3ccccc23)c2ccccc21	+
NC(=O)N/N=C1\CCS(=O)(=O)c2ccc(F)cc21	i
O=S(=O)(Nc1ccc2c(c1)OCCO2)c1ccc2c(c1)CCCC2	i
c1ccc(-c2cnc(CSc3nnnn3C3CC3)o2)cc1	i
CCN(C(=O)CSc1nnc(NC2CC2)s1)C1CCS(=O)(=O)C1 (centres undefined)	i
C/C(=N\NC(=S)NC1CCCCC1)c1cccs1	+
Cc1[nH]c2ccccc2c1N=Nc1ccccc1F	i
O=C1CCCC(O)=C1N=Nc1ccc2c(c1)OCO2	i
CS(=O)(=O)c1ccc(NS(=O)(=O)c2ccc(Cl)c(O)c2)cc1	i
CC[n+]1ccc(/C=C/c2ccc(N(C)C)cc2)cc1	+
C=CCN=c1scc(-c2cc3ccccc3o2)n1/N=C/c1ccccc1Br	i
O=C(NNc1ccnc2cc(Cl)ccc12)c1ccc(=O)[nH]n1	i
Cn1c(CC(N)=S)nc2ccccc21	i
C=CCNC(=S)N/N=C1\CCc2ccccc21	i
S=c1[nH]nc(-c2ccc(Cl)cc2)o1	i
Fc1ccc(Nc2n[nH]c(=S)s2)cc1	i
CCCCn1c(=O)[nH]c(=O)c2c1nc(CCC(=O)Nc1nccs1)n2CC(C)C	i
Fc1ccc(C=Nc2ccc(Cl)c(C(F)(F)F)c2)cc1F	i
O=C1Nc2ccc([N+](=O)[O-])cc2C12NNc1ccccc1O2 (centres undefined)	+
SMILES	PL synth Enamine
Cn1cc([N+](=O)[O-])cc1C(=O)O	i
CN=c1scc(-c2ccccc2F)n1/N=C/c1ccccc1	i
Cc1[nH]c2ccccc2c1N=Nc1c(C)n(C)n(-c2ccccc2)c1=O	i
COCCN=c1scc(-c2ccco2)n1/N=C/c1cc(Br)ccc1OC	i
C/C(CC(=O)NC1CCCCC1)=N\NC(=O)C(=O)NC(C)(C)C	i
O=[N+]([O-])c1ccc(-c2csc(=Nc3ccc(F)cc3)n2N=C2CCCCCCC2)cc1	i
Cc1nnc(NC(=O)C(C)(C)C)s1	i
O=S1(=O)CCC(N=Cc2c(F)cccc2Cl)C1 (centres undefined)	i
O=S(=O)(c1ccc(Cl)c(S(=O)(=O)C(F)F)c1)C(F)F	i
C=CCNc1nc(C(=O)OCC2=C(C(=O)OCC)C(C)NC(=O)N2)cs1 (centres undefined)	i
O=[N+]([O-])c1ccc(N2CCNCC2)cc1NC1C2CC3CC(C2)CC1C3 (centres undefined)	+
Oc1nc(-c2cccc(C(F)(F)F)c2)n2ccncc12	i
C=CCOc1ccc(/C=N/N2CCOCC2)cc1OC	i
Cc1nc(N)sc1N=Nc1c(Cl)cc(Cl)cc1Cl	i
c1ccc2cc(OCc3nc4ccccc4[nH]3)ccc2c1	i
O=S(=O)(Nc1nc2ccccc2nc1NCc1ccccn1)c1ccc(F)cc1	i
COCCNC(=S)N/N=C/c1cccs1	i
CN=c1scc(-c2cc3ccccc3o2)n1/N=C/c1cccc(C(F)(F)F)c1	i
O=[N+]([O-])c1cc(C(F)(F)F)cc([N+](=O)[O-])c1N/N=C1/CCCc2ccccc21	i
O=[N+]([O-])c1cccc(NN=C2c3ccccc3-c3ccccc32)c1	i
CCN(CC)S(=O)(=O)c1ccc(N=Nc2c(O)[nH]c3c(C)cc(C)cc23)nc1	i
c1cc2c(cc1-c1csc(N3CCOCC3)n1)OCCO2	i
C/C(=N\NC(=S)NC(C)C)c1cccs1	i
CC(C)NC(=S)NN=C1CCC(C(C)(C)C)CC1 (centres undefined)	i
O=[N+]([O-])c1cc(S(=O)(=O)N/N=C2\CCc3ccccc32)ccc1Cl	i
SMILES	PL synth Enamine
Fc1cc(Cl)ccc1NC(=S)Nc1ccc(Cl)c(Cl)c1	+
CN1/C(=C\C=Nc2ccccc2I)C(C)(C)c2ccccc21	i
Cc1ccc2nc(CN3CCN(S(=O)(=O)c4cccs4)CC3)cc(=O)n2c1	i
Cc1cc(C(C)(C)C)cc(C)c1C[n+]1ccc2ccccc2c1	+
Oc1[nH]c2c(Cl)cc(Cl)cc2c1N=NC(=S)NC1CCCCC1	i
C(=N\Nc1ccc(N2CCOCC2)nn1)/C1=C(N2CCOCC2)C(=C/c2ccccc2)/CC1	i
C(=C(c1nc2ccccc2s1)c1nc2ccccc2s1)c1cccs1	i
Cc1ccc(C2=Nn3c(nnc3-c3ccc(C(C)(C)C)cc3)SC2c2ccc(C)cc2)cc1 (centres undefined)	i
Cc1ccc(NP(=O)(/C=C2\N(C)c3ccccc3C2(C)C)c2ccccc2)cc1C (centres undefined)	i
Cc1ccc(-c2nnc(-n3nnc4cc(C)c(C)cc43)c3ccccc23)cc1C	i
Cc1ccc(-c2csc(=NC(C)C)n2/N=C/c2ccc(Cl)cc2)cc1C	+
Cc1nc(SCC(=O)NN2C(=O)NC3(CCC(C)CC3)C2=O)c2c(C)c(C)sc2n1 (centres undefined)	i
c1ccc(NNC2=Nc3cccc4cccc2c34)cc1	+
Cc1sc2ncnc(NCC(C)O)c2c1C (centres undefined)	i
CN=c1scc(-c2ccc(Br)cc2)n1/N=C/c1ccc(Cl)cc1	i
S=C(N/N=C1\CC2CC=CC12)NC1CCCCC1 (centres undefined)	i
O=S1(=O)CC/C(=N/Nc2nc3ccccc3s2)c2cc(F)ccc21	+
Fc1ccc(NC(=S)Nc2ccc(Cl)c(C(F)(F)F)c2)cc1Cl	i
CCOC(=O)c1sc(N=Nc2[nH]c(C)c(C(=O)OCC)c2C)c(C(=O)OCC)c1C	+
O=S(=O)(Nc1nc2ccc(F)cc2s1)c1ccc(Cl)s1	i
Cc1cc2nnc(SCC3CCOCO3)n2c2ccccc12 (centres undefined)	i
CCOC(=O)C1=C(CSc2nnc(SCC)s2)NC(=O)NC1CC (centres undefined)	i
c1csc(-c2noc(CSc3ccc4ccccc4n3)n2)c1	i
O=[N+]([O-])c1ccc(N=Nc2c(O)[nH]c3ccc(Br)cc23)cc1	+
CC1=C(C(=O)OC(C)(C)C)C(c2ccc(C(C)(C)C)cc2)NC(=S)N1 (centres undefined)	i
SMILES	PL synth Enamine
O=C1/C(=C/c2cn(-c3ccccc3)nc2-c2cc3ccccc3oc2=O)NC(=S)N1c1ccccc1	i
Nc1[nH]c(=O)[nH]c(=O)c1N=Nc1ccc2c(c1)OCCO2	i
Cc1nc(SCC(=O)N2CC3(C)CC2CC(C)(C)C3)c2c3c(sc2n1)CCCC3 (centres undefined)	i
C/C(=N\Nc1ncnc2sc(C)c(C)c12)c1ccc(Cl)s1	+
Clc1cccc(NN=C2c3ccccc3-c3ccccc32)c1	+
CN1/C(=C\P(=Nc2cccc3ccccc23)(Oc2cccc3ccccc23)c2ccccc2)C(C)(C)c2ccccc21 (centres undefined)	i

From PubChem BioAssay
